Screening data deposited in PubChem BioAssay by National Center for Advancing Translational Sciences (NCATS).
IP6K1 inh: IP6K1 kinase inhibition | Q92551 | IP6K1 kinase, ADP-Glo luminescence, 2 h; hits give low values | activity change, % (series mostly up to about 58 µM) | 140,000 tested, 0.81% active | AID 1645851; in the data active = activity change below about -25%
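ADP-Glo luminescence measures ADP made by human IP6K1 during a 2 h RT reaction with ATP/IP6 (mix at 1.3 mM/130 uM); top library doses 57.5 and 19.1 uM final.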
SNCA expr inh: SNCA gene expression inhibition | 140,000 tested, 0.17% active | HEK-293 SNCA-luciferase knock-in, luminescence, 24 h | Potency, µM (highest dose often 57.2 µM), actives largely listed as inhibitors | AID 1671194; also: nearly all actives have a fitted effect of over 45% in size
GPT2 inh: inhibitors of human GPT2 alanine aminotransferase | Recombinant GPT2, coupled pyruvate oxidase/HRP Amplex Red fluorescence | Potency, µM (highest dose often 57.7 µM), usual class: inhibitors | 100,000 tested, 0.25% active | AID 1671188; also: nearly all actives have a fitted effect of over 60% in size
Target sequence (Q8TD30 whole entry, looked up): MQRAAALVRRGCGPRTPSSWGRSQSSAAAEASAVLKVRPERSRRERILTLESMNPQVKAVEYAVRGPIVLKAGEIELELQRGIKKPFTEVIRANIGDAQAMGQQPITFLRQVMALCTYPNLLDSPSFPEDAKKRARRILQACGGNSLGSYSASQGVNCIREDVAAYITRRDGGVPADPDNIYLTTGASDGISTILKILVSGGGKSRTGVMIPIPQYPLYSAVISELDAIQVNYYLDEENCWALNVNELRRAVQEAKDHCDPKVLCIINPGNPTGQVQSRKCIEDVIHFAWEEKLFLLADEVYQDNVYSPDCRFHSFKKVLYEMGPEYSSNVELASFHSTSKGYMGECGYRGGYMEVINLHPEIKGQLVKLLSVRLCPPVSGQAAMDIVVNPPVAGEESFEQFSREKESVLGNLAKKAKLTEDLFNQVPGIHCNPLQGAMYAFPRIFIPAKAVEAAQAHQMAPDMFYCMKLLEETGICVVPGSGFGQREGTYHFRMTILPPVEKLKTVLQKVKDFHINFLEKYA
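GPT2 10ng/uL, a-KG 250uM, L-Ala 2mM, HEPES pH7.5 + 0.0001% Tween; 30 min RT. Then Amplex mix (PO/HRP/ThPP), 30 min RT dark, fluorescence. AOA 50uM used as positive control.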
SNCA viab count: cell viability loss counter-screen; HEK-293-SNCA-luc viability, GF-AFC fluorescence, 24 h; Potency, µM (doses to about 57.1 µM), usual class: cytotoxic; 150,000 tested, 0.12% active; AID 1671193; also: nearly all actives have a fitted effect of over 30% in size
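Cytotoxicity counterscreen: after 24 h compound treatment of genome-edited SNCA-luciferase HEK-293 cells, live-cell protease substrate GF-AFC read by fluorescence after 30 min; activity scaled between DMSO (0%) and medium-only (-100%), curves Hill-fitted.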
Of the large screens only hits and unclear results are named; the others gave an inactive call; ! = a repeat was not active. Hits are enriched below; roughly 1.1% of the tested compounds scored in any of these assays. Unless noted, calls follow the shape of the dose curve; as a rule, active = well fitted curve in the direction sought with a large enough effect; inconclusive = small, poorly fitted or top-dose-only effect, or another doubt; inactive = no such curve, though single readings can be large; an effect the other way counts as inactive or inconclusive.

CN1CCc2c(sc3c2C(=O)NC(c2ccc(OC(=O)c4ccc(Cl)cc4)cc2)N3)C1 (stereo unspecified)	none (no result: GPT2 inh)
CC(=O)NCC(=O)N1C2CCC1c1cc(Nc3ncc(C(F)(F)F)c(NC4CCC4)n3)ccc12 (stereo unspecified)	SNCA viab count inconclusive (no result: SNCA expr inh)
CC(C)(C)C(=O)Nc1ccc(-c2nc3ccccc3s2)cc1	SNCA expr inh 1.4µM (no result: GPT2 inh)
COCCN1CCN(Cc2ccc(-c3n[nH]c4c3C(=O)c3c(NC(=O)NN5CCOCC5)cccc3-4)cc2)CC1	SNCA viab count 0.15µM (no result: SNCA expr inh)
CN(C)c1cccc(-c2c3c(=O)n(-c4ccccc4Cl)[nH]c3cc(=O)n2C)c1	GPT2 inh 15µM!, SNCA viab count inconclusive
O=C(NCC(O)CO)c1ccncc1Nc1ccc(I)cc1F (stereo unspecified)	none (no result: SNCA expr inh)
CN1C(=O)N[C@@H](Cc2c[nH]c3c(Cl)cccc23)C1=O	none (no result: SNCA expr inh)
Oc1cc(O)c2c(c1)O[C@H](c1ccc(O)c(O)c1)[C@H](O)C2	GPT2 inh 28µM
CN1CCc2c(sc3c2C(=O)NC(c2ccc(OC(=O)c4ccc(C(C)(C)C)cc4)cc2)N3)C1 (stereo unspecified)	SNCA expr inh 1µM, SNCA viab count inconclusive (no result: GPT2 inh)
CNC(=O)c1noc([C@@H]2CC(F)(F)CN2C(=O)C2CCCC2)n1	none
c1ccc(Nc2cc3c(cn2)CN(Cc2ccc4[nH]ccc4c2)CCN3)cc1	SNCA viab count inconclusive
COc1cc(-c2ccnc3ncnn23)cc(OC)c1OC	GPT2 inh inconclusive
C1=C/COCc2cc(ccc2OCCN2CCCC2)Nc2nccc(n2)-c2cccc(c2)COC/1	GPT2 inh inconclusive, SNCA viab count 9.5µM (no result: SNCA expr inh)
O=C(Cc1c[nH]c2ncc(-c3ccc(F)cc3)cc12)NCc1cccnc1	none
CCOc1cccc(CN2CC(Oc3ccc(-c4noc(COC)n4)cc3)C2)c1	none
Cc1ccc(NC(=O)N2CCc3c(C(=O)NCCCN4CCCC4=O)cccc32)cc1	SNCA expr inh 2µM
CCC(Sc1nc2nccnc2c(=O)n1Cc1ccccc1Cl)C(=O)NC1CCCCC1 (stereo unspecified)	SNCA expr inh 3.5µM, SNCA viab count inconclusive (no result: GPT2 inh)
CCOC(=O)c1c(NC(=O)COc2c(C)cc(Cl)cc2Cl)sc2c1CCCC2	none (no result: GPT2 inh)
CCOC(=O)C1CCN(S(=O)(=O)c2cc(-c3onc(C)c3C)ccc2OC)CC1	none (no result: GPT2 inh)
C[C@@H]1CN(C(=O)Cn2ccc(=O)[nH]c2=O)C[C@@]1(O)C1CCC1	none
O=C(CCCN1CCN(c2ccc(F)cc2)CC1)NC1c2ccccc2CSc2ccccc21 (stereo unspecified)	GPT2 inh 1.2µM
CN(Cc1ccc2nsnc2c1)C(=O)c1ccc(CCC(C)(C)O)cc1	none
Nc1nc(F)nc2c1ncn2[C@@H]1O[C@H](CO)[C@@H](O)[C@@H]1O	SNCA expr inh 8.6µM!, SNCA viab count inconclusive
COc1ccc(NC(=O)N2CCc3c(C(=O)NC(C)C)cccc32)cc1	SNCA expr inh 3.5µM
COC(=O)c1ccc(NC(=O)c2nc(-c3ccc(Cl)cc3)n3c2CCCCC3)cc1	none (no result: GPT2 inh)
COc1ccc(C2CC(c3ccccc3)=NN2c2ccc(S(N)(=O)=O)cc2)cc1 (stereo unspecified)	SNCA expr inh 14µM
CC(C)(C)Nc1nc2cc(Cl)c(Cl)cc2nc1S(C)(=O)=O	SNCA viab count 15µM (no result: SNCA expr inh)
O=C(c1ccc(-c2ncc3cnc(-c4cccc(F)c4)cn23)cc1)N1CCc2cccnc21	SNCA expr inh 28µM, SNCA viab count 25µM
Cc1ccc(NC(=O)N2CCc3c(C(=O)NC(C)c4cccnc4)cccc32)cc1 (stereo unspecified)	SNCA expr inh 4µM
COc1ccc(-c2ccc(CN)cc2)cc1	none
C=C1C(=O)O[C@@H]2/C=C(\C)C(=O)/C=C/[C@](C)(O)C[C@@H](OC(=O)C(C)C)[C@@H]12	SNCA viab count 9.3µM (no result: SNCA expr inh)
CC(C)=CCCC1(C)/C=C/C(OC(=O)C=C(C)C)C(C)(O)/C=C/C(=O)/C(CO)=C\C1 (stereo unspecified)	SNCA viab count 13µM (no result: SNCA expr inh)
COc1ccccc1CNc1ncnc2ccc(-c3ccc(C(=O)N(C)C)cc3)cc12	none (no result: IP6K1 inh, GPT2 inh)
CC12CCC(OC3OC(CO)C(O)C(O)C3OC3OC(CO)C(O)C(O)C3O)CC1CCC1C2CCC2(C)/C(=C3/COC(=O)C3)CCC12O (stereo unspecified)	none (no result: SNCA expr inh)
